# Entries with a potency or affinity are not part of this list.
# Experiments:
# [1] = tested on: Klebsiella pneumoniae; conditions: Concentration 20 uM; ASSAY_TEST Inhibition of Bacterial Growth; detection method Absorption (OD600); MEDIA CAMHB; plate type 384well; NBS; CORNING #3640; time 18 hr
# [2] = tested on: Candida albicans; conditions: 20 µM
# [3] = tested on: Cryptococcus neoformans; conditions: Concentration 20 uM; ASSAY_TEST Inhibition of Fungal Growth; detection method Resazurin; Absorption (OD600-OD570); plate type 384well; NBS; CORNING #3640
Compound,Inhibition [1] [%],Inhibition [2] [%],Inhibition [3] [%]
COc1cc(C)c(/C=C/C(C)=C/C=C/C(C)=C/C(=O)O)c(C)c1C [ACITRETIN],7.64,3.07,-7.56
COC(=O)Nc1nc2cc(C(=O)c3ccccc3)ccc2[nH]1 [MEBENDAZOLE],11.43,4.65,41.35
COc1ccc([C@@H]2Sc3ccccc3N(CCN(C)C)C(=O)[C@@H]2OC(C)=O)cc1.Cl [DILTIAZEM HYDROCHLORIDE],11.57,4.02,1.8
Cc1nccn1CC1CCc2c(c3ccccc3n2C)C1=O (stereo not given) [ONDANSETRON],11.11,4.72,-0.32
N=c1cc(N2CCCCC2)nc(N)n1O,8.77,2.93,-7.74
CCCN1CCCC[C@H]1C(=O)Nc1c(C)cccc1C.Cl [ROPIVACAINE HYDROCHLORIDE],12.03,3.24,-6.59
Cc1sc(N)c(C(=O)c2cccc(C(F)(F)F)c2)c1C,7,1.23,-0.97
O=C(O)COCCN1CCN(C(c2ccccc2)c2ccc(Cl)cc2)CC1 (stereo not given) [CETIRIZINE],-1.38,3.71,-6.19
Cl.O=C(O)/C=C/c1ccc(Cn2ccnc2)cc1,3.67,3.2,-5.32
CC[C@H](C)C(=O)O[C@H]1C[C@H](O)C=C2C=C[C@H](C)[C@H](CC[C@@H](O)C[C@@H](O)CC(=O)[O-])[C@H]21.[Na+] [PRAVASTATIN SODIUM],13.36,4.25,-0.35
Cl.OC(CCN1CCCC1)(c1ccccc1)C1CCCCC1 (stereo not given) [PROCYCLIDINE HYDROCHLORIDE],8.43,4.68,-10.03
CCCCC1=NC2(CCCC2)C(=O)N1Cc1ccc(-c2ccccc2-c2nnn[nH]2)cc1 [IRBESARTAN],7.4,-0.2,0.28
Oc1ncc(F)cn1,12.75,0.46,-8.59
CCCCC(=O)OC1(C(=O)CO)CCC2C3CCC4=CC(=O)CCC4(C)C3C(O)CC21C (stereo not given),9.82,3.16,-1.86
O=C1CCC(N2C(=O)c3ccccc3C2=O)C(=O)N1 (stereo not given) [THALIDOMIDE],3.28,3.62,-0.8
CC[C@H](C)C(=O)O[C@H]1C[C@@H](C)C=C2C=C[C@H](C)[C@H](CC[C@@H]3C[C@@H](O)CC(=O)O3)[C@H]21 [LOVASTATIN],12.43,17.1,-5.68
O=C1Nc2ccc(Cl)cc2[C@@](C#CC2CC2)(C(F)(F)F)O1 [EFAVIRENZ],-2.99,3.86,-5.8
OC[C@H]1O[C@@H](Oc2cc(O)cc(/C=C/c3ccc(O)cc3)c2)[C@H](O)[C@@H](O)[C@@H]1O [PICEID],6.92,3.19,-0.2
NS(=O)(=O)c1cc2c(cc1C(F)(F)F)NCNS2(=O)=O [HYDROFLUMETHIAZIDE],13.59,-0.33,-2.31
CC(C)(C)C(O)/C=C/c1ccc2c(c1)OCO2 (stereo not given) [STIRIPENTOL],6.61,4.55,2.5
CC(=O)O.CC(C)C[C@H](NC(=O)[C@@H](COC(C)(C)C)NC(=O)[C@H](Cc1ccc(O)cc1)NC(=O)[C@H](CO)NC(=O)[C@H](Cc1c[nH]c2ccccc12)NC(=O)[C@H](Cc1c[nH]cn1)NC(=O)[C@H]1CCC(=O)N1)C(=O)N[C@H](CCCNC(=N)N)C(=O)N1CCC[C@@H]1C(=O)NNC(N)=O,2.33,2.52,-3.07
Cl.Clc1ccccc1CN1CCc2sccc2C1 [TICLOPIDINE HYDROCHLORIDE],-0.77,1.25,-6.79
CC(O)CO.N[C@@H](C(=O)N[C@@H]1C(=O)N2C(C(=O)O)=C(CSc3c[nH]nn3)CS[C@H]12)c1ccc(O)cc1,6.28,12.3,-40.25
CC(=O)NS(=O)(=O)c1ccc(N)cc1 [SULFACETAMIDE],11.67,1.53,0.24
O=C(O)c1cc(/N=N/c2ccc(S(=O)(=O)Nc3ccccn3)cc2)ccc1O [SULFASALAZINE],2.94,8.72,5.13

# Source: ChEMBL document CHEMBL4513141, “CO-ADD screening of NIH (USA) - Clinical Collection” (2021)
